Screening data (PubChem BioAssay)
Shown is part of a subset that was picked to be rich in hits.
U2OS ROS induce = inducers of reactive oxygen species in cancer cells; ROS induction (% of piperlongumine), % at 10 µM; AID 624156; U2OS ROS induction, H2DCF-DA fluorescence; 2% of 46,000 active; in the data active = ROS induction above about 79%, passing the limit was not always enough;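 also: 0% = DMSO vehicle median and 100% = reference compound median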
An asterisk follows results filed as active.

SMILES	U2OS ROS induce
Cc1ccc(S(=O)(=O)c2cc3c(=O)n4ccccc4nc3n(Cc3ccccc3)c2=N)cc1	-5
COc1ccc([Si](C)(C)[C@H]2[C@H](CCO)O[C@@]3(C(=O)N(Cc4ccccc4)c4ccc(NC(C)=O)cc43)[C@@H]2C)cc1	46
C[C@@H]1CN([C@H](C)CO)C(=O)Cc2cc(NC(=O)Nc3ccccc3)ccc2O[C@@H]1CN(C)CC1CCCCC1	-9
COC(=O)c1c(NC(=O)/C=C/c2ccccc2)sc2c1CCCC2	-10
CC1(C)CC(=O)C2=C(C1)C(c1cccnc1)Nc1ccc3ccccc3c12 (stereo unspecified)	17
C[C@H]1CN([C@@H](C)CO)C(=O)Cc2cc(NC(=O)Nc3ccccc3)ccc2O[C@@H]1CN(C)CC1CCCCC1	2
Cc1noc(C)c1NC(=O)N(C)C[C@H]1Oc2ccc(NC(=O)CCC(F)(F)F)cc2CC(=O)N([C@@H](C)CO)C[C@@H]1C	3
Cc1ccc(SCC(=O)Nc2cccc(Oc3ccc4c(c3)C(=O)NC4=O)c2)cc1	-2
C[C@H](CO)N1C[C@H](C)[C@H](CN(C)S(=O)(=O)c2cccs2)Oc2ncc(C#Cc3ccc(F)cc3)cc2C1=O	11
CNC[C@H]1OCc2cnnn2CCCC(=O)N([C@H](C)CO)C[C@H]1C	11
C[C@@H]1CN([C@H](C)CO)C(=O)CCCn2cc(nn2)CO[C@@H]1CN(C)Cc1ccc(-c2ccccc2)cc1	-5
O=C1NN=C(c2ccccc2)/C1=C1\OC(c2ccccc2)=CS1	138*
C[C@@H]1CN([C@@H](C)CO)C(=O)Cc2cc(NS(=O)(=O)c3ccc(F)cc3)ccc2O[C@@H]1CN(C)Cc1ccc(-c2ccccc2)cc1	21
C[C@@H]1CN([C@H](C)CO)C(=O)c2cccc(NC(=O)c3cnccn3)c2O[C@H]1CN(C)Cc1ccc(Oc2ccccc2)cc1	21
C=CCNC(=O)[C@H]1[C@@H]2C(=O)O[C@@H](c3ccccc3)[C@@H](c3ccccc3)N2[C@@H](c2ccc(OCCO)cc2)[C@]12C(=O)N(C(=O)OCCOC)c1ccc(C#Cc3ccc(OC)cc3)cc12	5
COc1cc(-c2oc3cc(O)c(OC)c(O)c3c(=O)c2OC)ccc1O	10
O=C(NCc1ccccc1)C(c1ccco1)N(Cc1ccc(Br)cc1)C(=O)Cc1ccccc1 (stereo unspecified)	21
COC(=O)c1ccccc1NC(=O)CNC(=O)c1ccccc1	0
C=CCNC(=O)[C@H]1[C@@H]2C(=O)O[C@@H](c3ccccc3)[C@@H](c3ccccc3)N2[C@@H](c2ccc(O)cc2)[C@]12C(=O)N(C(=O)OCCOC)c1ccc(C#CCC(C(=O)OC)C(=O)OC)cc12	59
Cc1ccc(S(=O)(=O)Nc2ccc3c(c2)CC(=O)N([C@@H](C)CO)C[C@H](C)[C@H](CN(C)Cc2ccc4c(c2)OCO4)O3)cc1	27
CCOc1ccc(-n2nc3cc(C)c(NC(=O)c4cc(-n5cnnc5)ccc4Cl)cc3n2)cc1	-12
Cc1noc(C)c1NC(=O)N(C)C[C@H]1Oc2c(NS(=O)(=O)c3cn(C)cn3)cccc2C(=O)N([C@H](C)CO)C[C@@H]1C	-16
Cc1ccc(C)c(Cc2c(C)nc3c(C(=O)NC4CC4)cnn3c2C)c1	26
CC1(C)Cc2nc3nc(SCC(=O)Nc4ccccc4)nc(N)c3cc2CO1	38
COCCOC(=O)N1C(=O)[C@@]2(c3ccccc31)[C@H](c1ccccc1OCCO)N1[C@H](c3ccccc3)[C@H](c3ccccc3)OC(=O)[C@H]1[C@@H]2C(=O)N1CCc2cc(OC)c(OC)cc2C1	214*
SMILES	U2OS ROS induce
C[C@@H]1CN([C@H](C)CO)C(=O)Cc2cc(NS(=O)(=O)c3ccc(F)cc3)ccc2O[C@@H]1CN(C)Cc1ccc(Oc2ccccc2)cc1	44
CCc1ccc(-n2c(C)nnc2SCC(=O)Nc2ccc(OC)cc2)cc1	-2
Cc1cccc(-n2c(SCC(=O)Nc3ccccc3)nnc2-c2ccccc2)c1	5
C[C@@H]1CN([C@H](C)CO)C(=O)c2cccc(NC(=O)Nc3ccc(F)cc3)c2O[C@H]1CN(C)Cc1ccc2c(c1)OCO2	87*
CC1NC(=O)C(C#N)=C(SCc2ccccc2)S1 (stereo unspecified)	93*
C[C@@H]1CN([C@H](C)CO)C(=O)c2cc(NC(=O)Nc3ccccc3)ccc2O[C@@H]1CN(C)C(=O)Nc1cccc2ccccc12	-11
C[C@H](CO)N1C[C@H](C)[C@H](CN(C)C(=O)Nc2ccc(F)cc2)Oc2ccc(NC(=O)CCN3CCOCC3)cc2C1=O	-10
CCC(C(=O)Nc1c(C)n(C)n(-c2ccccc2)c1=O)c1ccccc1 (stereo unspecified)	-4
C=CCNC(=O)[C@H]1[C@@H]2C(=O)O[C@@H](c3ccccc3)[C@@H](c3ccccc3)N2[C@@H](c2ccccc2OCCO)[C@]12C(=O)Nc1ccc(C#CCCO)cc12	72
C[C@@H]1CN([C@H](C)CO)C(=O)c2cc(NC(=O)Nc3cccc4ccccc34)ccc2O[C@@H]1CN(C)Cc1ccc(-c2ccccc2)cc1	5
C[C@@H]1CN([C@H](C)CO)C(=O)Cc2cc(NC(=O)Cc3cn(C)c4ccccc34)ccc2O[C@@H]1CN(C)Cc1ccncc1	15
C=CCNC(=O)[C@H]1[C@@H]2C(=O)O[C@@H](c3ccccc3)[C@@H](c3ccccc3)N2[C@@H](c2ccc(OCCO)cc2)[C@]12C(=O)Nc1ccc(C#CCC(C(=O)OC)C(=O)OC)cc12	157*
Cn1c(C(=O)N2CCC(C(=O)O)CC2)cc2sccc21	-12
COc1ccc(S(=O)(=O)N(C)CC(=O)Nc2cc(Cl)ccc2OC)cc1C	0
FC(F)(F)c1nc2ccccc2nc1-c1cccc(Cl)c1	-5
COc1ccc(C(OC(=O)c2ccccc2)c2nccc3ccccc23)cc1 (stereo unspecified)	4
Cc1noc(C)c1NC(=O)N(C)C[C@@H]1Oc2c(NC(=O)Nc3ccc4c(c3)OCO4)cccc2C(=O)N([C@@H](C)CO)C[C@H]1C	115*
Cc1ccc(S(=O)(=O)c2cn(Cc3cccc(Cl)c3)c3cc4c(cc3c2=O)OCO4)cc1	98*
CC(=O)c1ccc(NC(=O)COc2ccccc2C(=O)Nc2cc(C(F)(F)F)ccc2Cl)cc1	29
C[C@@H]1CN([C@@H](C)CO)C(=O)c2cccc(NC(=O)Nc3ccc(C(F)(F)F)cc3)c2O[C@@H]1CN(C)Cc1ccc2c(c1)OCO2	63
COc1ccc(NC(=O)Nc2cccc3c2O[C@@H](CN(C)Cc2ccc(Cl)c(Cl)c2)[C@H](C)CN([C@@H](C)CO)C3=O)cc1	96*
Cc1ccc2cc(C3CC(c4ccco4)=NN3S(C)(=O)=O)c(=O)[nH]c2c1 (stereo unspecified)	7
CO[C@H]1C[C@@H]2CC[C@@H](C)[C@@](O)(O2)C(=O)C(=O)N2CCCC[C@H]2C(=O)O[C@H]([C@H](C)C[C@@H]2CC[C@@H](O)[C@H](OC)C2)CC(=O)[C@H](C)/C=C(\C)[C@@H](O)[C@@H](OC)C(=O)[C@H](C)C[C@H](C)/C=C/C=C/C=C\1C	98*
Cc1noc(C)c1NC(=O)Nc1ccc2c(c1)CC(=O)N([C@H](C)CO)C[C@@H](C)[C@@H](CN(C)S(=O)(=O)c1cccs1)O2	106*
CCSC1=C(C#N)C(=O)NC(C(C)C)S1 (stereo unspecified)	8
SMILES	U2OS ROS induce
Cc1noc(C)c1NC(=O)Nc1ccc2c(c1)C(=O)N([C@H](C)CO)C[C@H](C)[C@H](CN(C)C(=O)CCCN(C)C)OCCCC[C@@H](C)O2	6
C[C@@H]1CN([C@H](C)CO)C(=O)Cc2cc(NS(=O)(=O)c3ccc(F)cc3)ccc2O[C@H]1CN(C)Cc1ccc2c(c1)OCO2	129*
COc1ccc(-c2cc(-c3ccccc3)c(C#N)c(SC3CCCCC3O)n2)cc1 (stereo unspecified)	41
Cc1noc(C)c1S(=O)(=O)Nc1ccc2c(c1)CC(=O)N([C@@H](C)CO)C[C@H](C)[C@@H](CN(C)C(=O)Nc1cccc3ccccc13)O2	-9
COc1ccc(-c2nc3ccc4ccccc4c3c3c2CCC3)cc1	138*
C[C@H](CO)N1C[C@H](C)[C@H](CN(C)C(=O)Nc2ccc3c(c2)OCO3)Oc2ccc(NC(=O)Nc3ccc(C(F)(F)F)cc3)cc2C1=O	26
CCOc1ccc(C(=O)CC(N)C(=O)O)cc1 (stereo unspecified)	0
COc1ccc(S(=O)(=O)Nc2ccc3c(c2)C(=O)N([C@H](C)CO)C[C@H](C)[C@H](CN(C)S(=O)(=O)c2c(C)noc2C)OCCCC[C@@H](C)O3)cc1	12
CN(C(=O)c1cc2c(s1)-c1ccc(Cl)cc1SC2)c1cccc(Cl)c1	-5
O=C(O)CCCCCCC(=O)N/N=C/c1ccccn1	2
Cc1c(C)c(C)c(S(=O)(=O)N=C(N)N)c(C)c1C	-19
